Test results taken from PubChem BioAssay.
For some of these results: Results with a measured potency or affinity are listed apart. Calls of active or inactive are those of the source. How the calls were made is not given here.

Biological target: Plasmodium falciparum protein kinase 6 (PK6, PF3D7_1337100) (UniProt Q8IDW1)
Experiment: PfPK6 kinase inhibitors, biochemical, TCAMS library (AID 1159586)
Conditions: recombinant PfPK6, Kinase-Glo ATP depletion luminescence

Plasmodium falciparum protein kinase 6 (PK6, PF3D7_1337100), sequence (Q8IDW1 1-305): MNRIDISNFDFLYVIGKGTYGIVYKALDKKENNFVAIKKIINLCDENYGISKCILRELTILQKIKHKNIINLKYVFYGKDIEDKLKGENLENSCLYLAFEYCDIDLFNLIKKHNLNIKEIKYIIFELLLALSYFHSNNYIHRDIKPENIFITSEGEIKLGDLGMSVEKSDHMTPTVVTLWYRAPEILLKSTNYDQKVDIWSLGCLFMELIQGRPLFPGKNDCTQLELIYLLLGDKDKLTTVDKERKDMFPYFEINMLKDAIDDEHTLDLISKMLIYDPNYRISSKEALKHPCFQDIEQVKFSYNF

Row | Compound | outcome
1 | COc1ccccc1C1CCN(C2CCC(NC(=O)/C=C/c3cc(F)cc(C(F)(F)F)c3)CC2)CC1 (centres undefined) | inactive
2 | O=[N+]([O-])c1cccc(-c2nc(-c3ccc(Br)cc3)[nH]c2-c2ccc(Br)cc2)c1 | inactive
3 | COc1ccccc1-c1ccc(CNC(=O)C(CN2CCN(C)CC2)c2ccccc2)cc1 (centres undefined) | inactive
4 | CCNS(=O)(=O)c1ccc(Oc2ccc([N+](=O)[O-])cc2)cc1 | inactive
5 | CCOc1cc2ncnc(Nc3ccc(OCc4ccccc4Br)c(OC)c3)c2cc1OCC | inactive
6 | Cc1onc(-c2ccccc2Cl)c1C(=O)Nc1cc(Cl)c(Cl)cc1Cl | inactive
7 | Cc1cc(OCC(=O)Nc2ccc(-c3nc4ccccc4[nH]3)cc2)cc(C)c1Cl | inactive
8 | COc1cc(Cc2cnc(N)nc2N)ccc1OCc1ccc(NC(C)=O)cc1 | inactive
9 | CCn1c(CN2CCN(Cc3ccccc3)CC2)nc2cc(NC(=O)c3cccs3)ccc21 | inactive

Biological target: Protein kinase 7 (PK7), Plasmodium falciparum 3D7 (PF3D7_0213400) (UniProt Q7YTF7)
Experiment: inhibition of Plasmodium PK7 catalytic activity – biochemical, TCAMS antimalarial set, Kinase-Glo luminescence (AID 1159587)
Conditions: recombinant PfPK7, Kinase-Glo ATP depletion luminescence

Protein kinase 7 (PK7), Plasmodium falciparum 3D7 (PF3D7_0213400), sequence (Q7YTF7 1-343): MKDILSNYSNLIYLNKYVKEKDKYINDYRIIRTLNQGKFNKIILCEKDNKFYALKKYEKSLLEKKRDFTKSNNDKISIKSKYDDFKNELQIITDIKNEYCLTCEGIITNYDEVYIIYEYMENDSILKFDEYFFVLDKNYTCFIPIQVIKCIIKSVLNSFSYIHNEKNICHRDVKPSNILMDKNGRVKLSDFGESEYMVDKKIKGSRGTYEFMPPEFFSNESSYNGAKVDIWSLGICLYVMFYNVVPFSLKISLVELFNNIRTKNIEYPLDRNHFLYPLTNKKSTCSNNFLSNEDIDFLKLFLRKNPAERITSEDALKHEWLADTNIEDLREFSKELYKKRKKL

Row | Compound | outcome
10 | Cc1cc(NCCCCCCCCNc2cc(C)nc3ccccc23)c2ccccc2n1 | inactive
11 | CC(C)n1ncc2c(C(=O)N3CCCC4CCCCC43)cc(C3CC3)nc21 (centres undefined) | inactive
12 | CCCC1CCNC(C(O)c2ccnc3ccc(OC)cc23)C1 (centres undefined) | inactive
13 | CC(C)C(=O)n1ncc2c3c(N)nc(N)nc3ccc21 | inactive
14 | Oc1ccc(CCCNc2nc(NCc3cccc4ccccc34)nc(N3CCNCC3)n2)cc1 | inactive
15 | CC1N=C(N)N=C(N)N1OCc1ccccc1 (centres undefined) | inactive
16 | CC(C)c1cc(N)c2cc(NC(=O)COCC(=O)Nc3ccc4nc(C(C)C)cc(N)c4c3)ccc2n1 | inactive
17 | Cc1ccnc(Nc2nc(-c3ccccn3)cs2)c1 | inactive
18 | NC(=O)c1cccc(C(=O)Nc2ccc(-c3cccc(-c4nc5ccc(C(F)(F)F)cc5[nH]4)c3)cc2)c1 | inactive
19 | COc1ccc(CC(=O)Nc2ccc(Nc3nc(C)cc(N(C)C)n3)cc2)cc1 | inactive
20 | CC1(C)N=C(NC(=O)c2ccc([N+](=O)[O-])cc2)N=C(N)N1OCc1ccc2ccccc2c1 | inactive
21 | Cc1ccc(C)c(C2CCN(CCCCNC(=O)c3ccc(NC(=O)c4ccc(Cl)cc4)cc3)CC2)c1 | inactive
22 | CCCc1ccc(NC(=O)c2ccc(CN3CCCN(Cc4cccc(O)c4)CC3)cc2)cc1 | inactive
23 | Cc1[nH]c(C)c(-c2ccc(OCc3cccc(C(F)(F)F)c3)nc2)c(=O)c1Br | inactive
24 | COc1ccccc1NC(=O)Nc1cccc(-c2cccc(-c3nc4ccc(C(F)(F)F)cc4[nH]3)c2)c1 | inactive
25 | Cc1cc(NN=Cc2cccc(F)c2)c2ccc(F)cc2n1 | inactive
26 | CN1CCc2cc(I)c(O)cc2C1Cc1ccccc1Cl (centres undefined) | inactive
27 | O=C(/C=C/c1ccc(Cl)c(Cl)c1)NCCCCCN1CCN(C(=O)Nc2ccc(Cl)c(C(F)(F)F)c2)CC1 | inactive
28 | CCN1CCC(N(Cc2ccc(-c3ccc(C(F)(F)F)cc3)cc2)C(=O)Cn2c(CCc3cccc(F)c3F)cc(=O)c3ccccc32)C1 (centres undefined) | inactive
29 | Cc1cc2nc(-c3ccc(/C=C/C(=O)NCc4ccc(Cl)c(Cl)c4)cc3)[nH]c2cc1C | inactive

Row | Compound | outcome
30 | CC(=O)Nc1cccc(CNCc2ccc(-c3cnc(N4CCCC(C)(C)C4)nc3)cc2)c1 | inactive
31 | Cc1cc(NCCc2ccccc2)nc(/N=C(\N)Nc2ccccc2Cl)n1 | inactive
32 | CC(C)CC(NC(=O)c1cccc(OCCN2CCOCC2)c1)C(=O)NC(/C=N/NC(=O)c1ccccc1)CCc1ccccc1 (centres undefined) | inactive
33 | CC(C)(C)c1cc(C(=O)Nc2ccc(C(=N)N)cc2)c(O)c(C(C)(C)C)c1 | inactive
34 | Cc1ccc2c(NN=Cc3ccc(N(C)C)cc3)cc(C)nc2c1 | inactive
35 | CC1CCCN(S(=O)(=O)c2cc(Br)cc3c2N(C(=O)C2CC2)CC3)C1 (centres undefined) | inactive
36 | Cc1cc(OCCCN2CCCCC2)ccc1NC(=O)COc1ccc(Cl)cc1C(=O)c1cc(C#N)cc(C(F)(F)F)c1 | inactive
37 | CCCCCCN1CCC(NCc2cccc([N+](=O)[O-])c2)CC1 | inactive
38 | CCCCCN1CCCN(Cc2cccc(NC(=O)c3ccc(Cl)c(Cl)c3)c2)CC1 | inactive
39 | CCc1c(CCNCCCCCCNCCc2ccc([N+](=O)[O-])cc2)ccc(OC)c1OC | inactive
40 | Cc1cc(-c2ccc(NC(=O)N3CCc4cc(Br)c(N5CCN(C)CC5)cc43)cc2)ccc1C#N | inactive
41 | COc1ccccc1C1CCN(C2CCC(NC(=O)/C=C/c3cc(F)cc(C(F)(F)F)c3)CC2)CC1 (centres undefined) | inactive
42 | O=[N+]([O-])c1cccc(-c2nc(-c3ccc(Br)cc3)[nH]c2-c2ccc(Br)cc2)c1 | inactive
43 | COc1ccccc1-c1ccc(CNC(=O)C(CN2CCN(C)CC2)c2ccccc2)cc1 (centres undefined) | inactive
44 | CCNS(=O)(=O)c1ccc(Oc2ccc([N+](=O)[O-])cc2)cc1 | inactive
45 | CCOc1cc2ncnc(Nc3ccc(OCc4ccccc4Br)c(OC)c3)c2cc1OCC | inactive
46 | Cc1onc(-c2ccccc2Cl)c1C(=O)Nc1cc(Cl)c(Cl)cc1Cl | inactive
47 | Cc1cc(OCC(=O)Nc2ccc(-c3nc4ccccc4[nH]3)cc2)cc(C)c1Cl | inactive
48 | COc1cc(Cc2cnc(N)nc2N)ccc1OCc1ccc(NC(C)=O)cc1 | inactive
49 | CCn1c(CN2CCN(Cc3ccccc3)CC2)nc2cc(NC(=O)c3cccs3)ccc21 | inactive
